Here are results for 28 molecules from PubChem BioAssay (NCATS).

Assay [1] has as its target Cellular tumor antigen p53 (Homo sapiens) (UniProt P04637). As to the kind of experiment: Primary qHTS for small molecule compounds that upregulate eGFP-tagged delta133p53alpha (in N-terminal) cells. (AID 2060322). Further: nearly all actives have a fitted effect of over 75% in size.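 On activation: series mostly up to about 56 µM; 0% = DMSO vehicle and 100% = reference activator.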 To be noted: NCI-H358 eGFP-delta133p53alpha fluorescence, 24 h; activation: active compounds read high. Put shortly: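 NCI-H358 cells pre-induced 24 h with 10 ng/ml doxycycline to express N-terminal eGFP-delta133p53alpha, then dosed 24 h at 37C without doxycycline; fixed, Hoechst-stained, GFP intensity by laser scanning cytometry, normalized to DMSO (0%) and 57.5 uM 5-azacytidine (100%).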
(In general: Quantitative high-throughput screening tests each substance at several concentrations.)

Assay [2] concerns the target Retinaldehyde dehydrogenase 3 (Homo sapiens) (UniProt P47895). As to the kind of experiment: qHTS for Inhibitors of the Aldehyde Dehydrogenase Family (ALDH1A3) Primary screen (AID 2061315).
Assay [3] can be described thus: BET inhibitor-based combinations targeting novel dependencies in MECOM-rearranged (r) AML: SET-2 cell line (AID 2202231). Further: nearly all actives have a fitted effect of over 35% in size.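 On viability: plate controls were DMSO treated cells for no effect and wells without cells for full effect.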 As to conditions: SET-2 AML cells viability, CellTiter-Glo luminescence, 48 h; viability: active compounds read low, concentration not given here. Put shortly:
(§1)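 Luminescent ATP readout (CellTiter-Glo) after 48 hr drug exposure gives viability. Curves span 11 concentrations and are normalized to DMSO and empty wells. Activity is reported as area under the curve and its Z-transform within each cell line.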

The nature of assay [4]: BET inhibitor-based combinations targeting novel dependencies in MECOM-rearranged (r) AML: OCI-AML3 cell line (AID 2202232). Further: nearly all actives have a fitted effect of over 35% in size. As to conditions: Potency: OCI-AML3 viability. Put shortly:
as §1

Assay [5] can be described thus: BET inhibitor-based combinations targeting novel dependencies in MECOM-rearranged (r) AML: MV-4-11 cell line (AID 2202233). Further: nearly all actives have a fitted effect of over 45% in size. Put shortly:
(§2)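 Luminescent ATP readout (CellTiter-Glo, 15 min at room temperature) after 48 hr drug exposure gave viability. Dose-response curves, normalized to DMSO and empty-well controls, were summarized as area under the curve and its mean-centred Z-score.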

The nature of assay [6]: BET inhibitor-based combinations targeting novel dependencies in MECOM-rearranged (r) AML: HNT-34 cell line (AID 2202234). Further: nearly all actives have a fitted effect of over 35% in size. Put shortly:
as §2

Assay [7] is described as follows: BET inhibitor-based combinations targeting novel dependencies in MECOM-rearranged (r) AML: UCSD-AML1 cell line (AID 2202235). Further: nearly all actives have a fitted effect of over 40% in size. Put shortly:
as §2

A short description of assay [8]: BET inhibitor-based combinations targeting novel dependencies in MECOM-rearranged (r) AML: AML-191 cell line (AID 2202236; further: nearly all actives have a fitted effect of over 35% in size). Put shortly: as §1
The nature of assay [9]: BET inhibitor-based combinations targeting novel dependencies in MECOM-rearranged (r) AML: AML-194 cell line (AID 2202237; further: nearly all actives have a fitted effect of over 40% in size). Put shortly: as §1

Where “and” joins values, the source holds several entries; their conditions need not be identical. Identical values can stand only once. Results filed as inconclusive are left out. A number with no mark means an inactive call. Calls of active or inactive are those of the source. The call rests on the fitted dose curve; in most records, active means well fitted curve in the direction sought with a large enough effect; inconclusive means small, poorly fitted or top-dose-only effect, or another doubt; inactive means no such curve, though single readings can be large; an effect the other way counts as inactive or inconclusive.
Potency means the concentration at half of the fitted maximal effect.

Cellular tumor antigen p53 (Homo sapiens), sequence (P04637 whole entry, looked up): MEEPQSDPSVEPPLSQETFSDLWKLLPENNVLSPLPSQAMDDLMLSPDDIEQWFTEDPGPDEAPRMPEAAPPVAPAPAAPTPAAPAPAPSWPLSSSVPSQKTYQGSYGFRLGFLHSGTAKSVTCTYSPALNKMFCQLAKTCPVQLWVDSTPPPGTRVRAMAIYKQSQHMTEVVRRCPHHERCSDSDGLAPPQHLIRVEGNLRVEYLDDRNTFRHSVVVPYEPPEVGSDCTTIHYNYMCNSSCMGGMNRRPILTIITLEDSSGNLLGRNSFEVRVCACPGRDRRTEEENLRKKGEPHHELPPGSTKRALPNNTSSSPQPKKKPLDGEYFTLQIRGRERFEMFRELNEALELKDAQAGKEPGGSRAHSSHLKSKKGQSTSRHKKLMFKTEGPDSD

For the molecule `C=Cc1cc2oc(-c3ccc(O)c(F)c3)nc2cc1O`, in [1], the activation was -1%. In assay [2], the Potency entry was “inactive”.
As for `O=C(Cc1c(F)cccc1F)Nc1cc(OCc2ccc(Cl)cc2)ccn1`, in assay [1], the activation was 15.7%. Further, in assay [2], the Potency result is “inactive”.
Take `C[C@@H]1O[C@@H](O[C@@H]2\C=C/C=C\C=C/C=C\C[C@H](C)OC(=O)/C=C\[C@H]3O[C@@H]3C[C@H](O)C[C@]3(O)C[C@@H](O)[C@@H](C(=O)O)[C@H](C2)O3)[C@H](O)[C@H](N)[C@@H]1O`: the activation in assay [1] was 17.7%. Moreover, the Potency result in assay [2], in assay [4], in assay [5], in [6], in assay [7] and in assay [8] was “inactive” each time. Also, the Potency result in assay [9] was “inactive”. Also, the viability in [3] is 112%.
Consider `Cc1c2cc(c(C(=O)O)c1C)OC1OC(C(O)C(O)C1O)C(O)C(O)C1OC(O2)C(O)C(O)C1O` (centres undefined), for which, in [1], the activation is -5.34%. The Potency result in assay [2] was “inactive”.
As to `CC[C@H](Nc1ncnc2nc[nH]c12)c1nc2cccc(F)c2c(=O)n1-c1ccccc1`, the activation in assay [1] is 21.6% and 7.67%. Also, the Potency entry in [2] was “inactive”. The viability in [3] is 94.4%. Besides, the Potency in [4] is 4.68 µM (active); in [7] it was 5.9 µM (active).
Take `COC(=O)CC1OC(C)C2=C(O)c3c(O)cccc3C(=O)C23OC13` (centres undefined): the Potency in assay [1] is 5.88 µM (active); in assay [2], 1.58 µM (active).
For `CCCc1cc2c(N3CCN(C4=NCC(C)(C)S4)CC3)ncnc2s1`, the activation in [1] was -16.2%. Besides, the Potency entry in assay [2] is “inactive”.
Consider `CCC(C)/C=C(C)/C=C/C(=O)C1CCC(O)C(C)(O)C1=O` (centres undefined), for which the activation in [1] was 14.5%. Moreover, the Potency result in assay [2] is “inactive”.
Consider `Oc1cc(-c2nc(-c3ccccc3)[nH]c2-c2ccncc2)ccc1Cl`, for which, in [1], the activation was 22.4%. The Potency result in assay [2] was “inactive”. Also, the Potency in assay [4] was 4.17 µM (active); in assay [5] it was 14.8 µM (active); in assay [6], 7.42 µM (active).
`C#Cc1cccc(Nc2nc3cc(C(=O)O)ccc3c3cncnc23)c1`: the activation in assay [1] was 8.04%. The Potency result in [2] is “inactive”.
In the case of `COc1cc(CCc2ccc(OCC=C(C)C)cc2)cc(OC)c1OC`, in assay [1], the activation was -17.6%. The Potency result in assay [2] is “inactive”.
For the molecule `CC(O)C1C(=O)N2C(C(=O)O)=C(SC3CNC(C(=O)N(C)C)C3)C(C)C12` (centres undefined), the activation in [1] is -0.506% and -5.25%. For the same molecule, in assay [2], the Potency entry is “inactive”.
Turning to `C/C(=C\CCC1(C)C2CCC(C2)C1(C)O)C(=O)O` (centres undefined), in [1], the activation is -13.7%. Besides, the Potency result in [2] was “inactive”.
Regarding `CCc1c(Cl)c(O)c(Cl)c(O)c1C(=O)O[C@H]1[C@H](O)[C@H](OC)[C@H](OC/C2=C\C=C\C[C@H](O)/C(C)=C\[C@H](CC)[C@@H](O[C@@H]3OC(C)(C)[C@@H](OC(=O)C(C)C)[C@H](O)[C@@H]3O)/C(C)=C/C(C)=C/C[C@@H]([C@@H](C)O)OC2=O)O[C@@H]1C`, the activation in assay [1] was -0.333%. The Potency result in [2] is “inactive”.
Turning to `CC/C=C\C/C=C\C/C=C\CCCCCCCC(=O)OCC(O)COC1OC(CO)C(O)C(O)C1O` (centres undefined), in [1], the activation is 29.8%. In addition, the Potency result in assay [2] was “inactive”.
In the same order, the values of `CC(=O)OC[C@@]12C(=O)C[C@@H](C)[C@]3(C[C@@H](c4ccoc4)O[C@H]3OC(C)=O)[C@H]1CCC[C@]21CO1` are 11.5% and “inactive”.
Consider `O=C(O)c1cc(I)ccc1NC(=O)[C@H](Cc1ccccc1)NCc1ccccc1`, for which the activation in assay [1] is -19.7%. For the same molecule, in [2], the Potency entry was “inactive”.
On to `CC(C)CC(=O)n1cc(C(N)=O)c(=O)cc1C(O)c1ccccc1` (centres undefined), for which the activation in assay [1] is -1.53%. Moreover, the Potency entry in assay [2] was “inactive”.
Take `COc1ccc(OC)c(-c2ccc(NC(=O)c3ccncc3F)cc2)c1`: in [1], the activation was -5.73%. Besides, in [2], the Potency entry was “inactive”.
Take `CC1CCC2(C(=O)O)CCC3(C)C(=CCC4C5(C)CCC(O)C(C)(CO)C5CCC43C)C2C1(C)O` (centres undefined): in assay [1], the activation is -0.893%. In assay [2], the Potency result is “inactive”.
The matching figures for `C=C1C(O)C(O)C2(CC3C(C)=CCC4C(C)(C(=O)O)CCCC34C)OC2C1O` (centres undefined): -22.1% and “inactive”.
`CN(Cc1ccc(C(=O)O)cc1)c1ccc(OCc2c(-c3c(Cl)cccc3Cl)noc2C2CC2)nc1C(F)(F)F`: in assay [1], the activation is -10.5%. Moreover, in [2], the Potency result is “inactive”.
On to `Nc1ccccc1NC(=O)c1ccc(CNc2nccc(-c3cccnc3)n2)cc1`, for which the activation in [1] is 65.9%. In addition, in assay [2], the Potency result is “inactive”. Also, the Potency was 1.66 µM (active) in assay [3]; 1.32 µM (active) in [4]; 0.662 µM (active) in assay [5]; 1.86 µM (active) in assay [6]; 1.32 µM (active) in assay [7]; 1.66 µM (active) in assay [8]. Also, the Potency in assay [9] is 1.66 µM (active).
Regarding `O=C(NC1CCNCC1)c1[nH]ncc1NC(=O)c1c(Cl)cccc1Cl`, the Potency in assay [1] was 0.685 µM (active); in assay [3] it was 11.8 µM (active); in [4], 1.05 µM (active); in assay [5], 0.662 µM (active); in assay [6] it was 1.05 µM (active); in [7] it was 1.32 µM (active). For the same molecule, the figures for the Potency in assay [8] and in assay [9] were 2.09 µM (active) and 2.63 µM (active), respectively.
On to `O=C(O)c1ccc2cc(-c3ccc(O)c(C45CC6CC(CC(C6)C4)C5)c3)ccc2c1`, for which the activation in assay [1] was -20.4%. Further, the Potency in assay [3] is 0.59 µM (active); in assay [4], 0.525 µM (active); in assay [5], 0.934 µM (active); in assay [6], 1.05 µM (active); in [7], 0.934 µM (active); in assay [8], 0.934 µM (active).
As to `O=C(Nc1c(Cl)cncc1Cl)c1ccc(OC(F)F)c(OCC2CC2)c1`, in assay [1], the activation was -4.21%. Also, in assay [3], the viability was 98.8%. Also, the Potency result in assay [4], in assay [5], in assay [6], in assay [7], in [8] and in [9] was “inactive” throughout.
As for `CCOC(=O)C=C[C@H](C[C@@H]1CCNC1=O)NC(=O)[C@@H](CC(=O)[C@@H](NC(=O)c1cc(C)on1)C(C)C)Cc1ccc(F)cc1`, in assay [1], the activation is 17.3%. Moreover, the viability in assay [3] is 120%. The Potency result in assay [4], in assay [5], in assay [6], in assay [7] and in assay [8] was “inactive” in each case.
With `CN(CCOc1ccc(CC2SC(=O)NC2=O)cc1)c1ccccn1` (centres undefined), in [1], the activation was 6.69% and 5.38%. In addition, the viability in [3] was 102%. In addition, the Potency entry in assay [4], in assay [5], in assay [6], in [7], in assay [8] and in assay [9] was “inactive” throughout.

In general, viability refers to a read-out of living cells in per cent, often relative to untreated cells.
